# Shown are actives, neighbours in structure and some others; about 12% of the full set was active somewhere.
# BAZ2B inh – qHTS Assay for Inhibitors of BAZ2B; AID 504333, 2011; AlphaScreen BAZ2B-H3K14Ac peptide displacement; Potency, µM (top dose mostly 114 µM), without a hit: top-dose activity change, negative = inhibition, usual class: inhibitors; 360,000 tested, 4.4% active; Bromodomain adjacent to zinc finger domain protein 2B (Homo sapiens), Q9UIF8; further: on the % scale 0 is the no-effect control and ±100 the full control effect; nearly all actives have a fitted effect of over 60% in size
# Target sequence (Q9UIF8 whole entry, looked up, the tested form may be a part): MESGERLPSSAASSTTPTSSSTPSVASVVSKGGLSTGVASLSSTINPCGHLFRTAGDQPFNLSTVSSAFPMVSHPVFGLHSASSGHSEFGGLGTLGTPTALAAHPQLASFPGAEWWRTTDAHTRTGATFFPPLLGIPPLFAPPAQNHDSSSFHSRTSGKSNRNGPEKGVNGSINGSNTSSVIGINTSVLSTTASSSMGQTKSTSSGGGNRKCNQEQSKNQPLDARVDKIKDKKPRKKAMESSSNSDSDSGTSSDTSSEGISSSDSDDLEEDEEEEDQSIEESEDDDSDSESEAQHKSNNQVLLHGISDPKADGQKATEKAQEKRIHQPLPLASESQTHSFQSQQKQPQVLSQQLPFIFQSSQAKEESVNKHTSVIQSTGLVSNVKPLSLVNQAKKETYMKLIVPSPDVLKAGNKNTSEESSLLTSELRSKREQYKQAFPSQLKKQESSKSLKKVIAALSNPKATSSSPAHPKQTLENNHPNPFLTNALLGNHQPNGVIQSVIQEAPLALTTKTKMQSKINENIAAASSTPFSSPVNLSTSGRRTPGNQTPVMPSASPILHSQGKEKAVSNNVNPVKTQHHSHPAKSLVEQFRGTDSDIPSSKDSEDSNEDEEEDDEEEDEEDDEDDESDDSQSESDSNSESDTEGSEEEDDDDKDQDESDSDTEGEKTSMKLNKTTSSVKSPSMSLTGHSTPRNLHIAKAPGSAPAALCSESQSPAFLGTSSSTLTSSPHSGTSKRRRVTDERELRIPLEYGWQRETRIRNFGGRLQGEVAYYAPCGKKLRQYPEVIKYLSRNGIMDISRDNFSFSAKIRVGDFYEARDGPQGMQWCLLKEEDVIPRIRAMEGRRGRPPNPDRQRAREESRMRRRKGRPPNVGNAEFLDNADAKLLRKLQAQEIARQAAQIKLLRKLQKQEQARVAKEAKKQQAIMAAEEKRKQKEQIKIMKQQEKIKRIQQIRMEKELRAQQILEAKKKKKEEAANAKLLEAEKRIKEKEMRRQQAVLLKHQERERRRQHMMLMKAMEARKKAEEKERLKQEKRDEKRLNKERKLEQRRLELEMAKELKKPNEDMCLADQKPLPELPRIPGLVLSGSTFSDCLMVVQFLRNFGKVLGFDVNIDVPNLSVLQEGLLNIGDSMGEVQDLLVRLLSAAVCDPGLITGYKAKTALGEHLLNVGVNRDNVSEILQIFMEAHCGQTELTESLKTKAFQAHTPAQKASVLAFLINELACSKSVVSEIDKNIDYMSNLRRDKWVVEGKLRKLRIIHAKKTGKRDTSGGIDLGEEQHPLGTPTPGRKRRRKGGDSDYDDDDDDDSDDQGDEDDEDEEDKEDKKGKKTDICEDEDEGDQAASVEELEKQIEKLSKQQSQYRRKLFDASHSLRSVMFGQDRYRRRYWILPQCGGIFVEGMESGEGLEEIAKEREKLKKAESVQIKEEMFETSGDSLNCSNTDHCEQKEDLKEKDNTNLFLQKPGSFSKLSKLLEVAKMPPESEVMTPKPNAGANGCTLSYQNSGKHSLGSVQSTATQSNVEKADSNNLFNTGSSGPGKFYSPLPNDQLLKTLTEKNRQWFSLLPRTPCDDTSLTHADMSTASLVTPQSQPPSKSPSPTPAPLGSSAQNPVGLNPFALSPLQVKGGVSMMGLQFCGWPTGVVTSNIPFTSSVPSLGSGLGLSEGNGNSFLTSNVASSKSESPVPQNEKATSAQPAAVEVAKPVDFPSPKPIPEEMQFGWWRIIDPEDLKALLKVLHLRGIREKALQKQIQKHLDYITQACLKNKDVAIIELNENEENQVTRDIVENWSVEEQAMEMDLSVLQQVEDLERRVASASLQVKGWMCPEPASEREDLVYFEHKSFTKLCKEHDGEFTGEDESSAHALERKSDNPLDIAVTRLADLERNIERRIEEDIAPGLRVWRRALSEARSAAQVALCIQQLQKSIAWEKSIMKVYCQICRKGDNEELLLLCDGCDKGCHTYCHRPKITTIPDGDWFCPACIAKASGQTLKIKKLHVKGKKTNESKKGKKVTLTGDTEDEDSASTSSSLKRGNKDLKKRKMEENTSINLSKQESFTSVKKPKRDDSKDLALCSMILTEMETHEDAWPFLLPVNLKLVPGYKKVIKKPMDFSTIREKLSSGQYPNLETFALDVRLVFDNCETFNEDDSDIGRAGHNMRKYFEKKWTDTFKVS
#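 BAZ2B (50 nM) with biotin-H3(5-23)K14Ac peptide (50 nM) in PBS pH 7.4, 0.01% Tween-20, preformed 30 min, then compound 30 min at room temperature; top concentration 110uM. AlphaScreen streptavidin donor/nickel chelate acceptor beads (10 ug/mL final), 20 min dark, signal read.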
# HP1b binding inh – HTS for Inhibitors of HP1-beta Chromodomain Interactions with Methylated Histone Tails | Chromobox protein homolog 1 (Homo sapiens), P83916 | AlphaScreen HP1-beta / biotin-H3K9me3 peptide binding | Potency, µM (series often up to 114 µM), for the others: top-dose activity change, negative = inhibition, most hits filed as inhibitors | 390,000 tested, 0.56% active; further: nearly all actives have a fitted effect of over 70% in size
#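 Compound inhibition of the preformed complex between 50 nM HP1-beta and 50 nM biotinylated H3K9me3 peptide was read by AlphaScreen. Buffer was PBS pH 7.4 with 0.01% Tween-20. Incubations ran 30 min at room temperature, with 10 ug/mL donor/acceptor beads.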
# G9a inh – qHTS Assay for Inhibitors of Histone Lysine Methyltransferase G9a. Histone-lysine N-methyltransferase EHMT2 (Homo sapiens), Q96KQ7. Potency, µM (top dose mostly 102 µM), without a hit: at the top dose activity, negative = inhibition, hits mostly inhibitors. 350,000 tested, 8.8% active. AID 504332, 2011. G9a H3K9 monomethylation, AlphaScreen, 2 h; further: on the % scale 0 is the no-effect control and ±100 the full control effect; nearly all actives have a fitted effect of over 75% in size
#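 AlphaScreen detection with an anti-monomethyl H3K9 antibody quantified product after a 2 h room-temperature reaction containing 500 nM biotinylated H3K9 peptide, 20 µM SAM and 20 nM enzyme, which had been preincubated 15 min with compound.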
# JMJD2A Tudor inh – qHTS Assay for Inhibitors of JMJD2A-Tudor Domain | Lysine-specific demethylase 4A (Homo sapiens), O75164 | AlphaScreen JMJD2A-Tudor / H3K4me3 peptide binding | Potency, µM (doses to about 114 µM), inactives show at the highest dose activity change, negative = inhibition, most hits filed as inhibitors | 390,000 tested, 4.4% active; further: on the % scale 0 is the no-effect control and ±100 the full control effect; nearly all actives have a fitted effect of over 50% in size
# L3MBTL1 block – qHTS Assay for the Inhibitors of L3MBTL1; Lethal(3)malignant brain tumor-like protein 1 (Homo sapiens), Q9Y468; AlphaScreen L3MBTL1–H3K9me1 peptide binding; Potency, µM (titrated, usually from 57.1 µM), inactives show at the highest dose activity, negative = inhibition, actives largely listed as inhibitors; 230,000 tested, 0.66% active; further: on the % scale 0 is the no-effect control and ±100 the full control effect; nearly all actives have a fitted effect of over 60% in size
#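 First, the protein-peptide complex forms for 30 min at room temperature (L3MBTL1 50 nM, biotinylated H3K9me1 peptide 75 nM). Next, compounds are pin-transferred and incubated 30 min. Finally, AlphaScreen beads are added and read after 30 min.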
# Sfp inh – qHTS Assay for Inhibitors of Bacillus subtilis Sfp phosphopantetheinyl transferase (PPTase) | 4'-phosphopantetheinyl transferase ffp (Bacillus subtilis), Q9F4F7 | Biochemical Sfp PPTase activity, qHTS | Potency, µM, for the others: largest response in the series, negative = inhibition, actives largely listed as inhibitors | 310,000 tested, 3.5% active;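 further: the enzyme is Sfp with the accession as filed and its product quenches rhodamine fluorescence; 0% = enzyme reaction without inhibitor and -100% = no enzyme wells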
#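 Sfp 15 nM + cpd, 15 min RT; start w/ rhodamine-CoA 5 uM, BHQ-2-YbbR 12.5 uM (final); 50 mM Hepes pH 7.6, 10 mM MgCl2, 0.01% NP-40, 0.01% BSA; read 525/598 nm at 0 and 30 min.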
# Active calls of the source: *; ? = inconclusive; · = no result given; [ ] = dose if it differs, or a comment. The call rests on the fitted dose curve; in most records, active means well fitted curve in the direction sought with a large enough effect; inconclusive means small, poorly fitted or top-dose-only effect, or another doubt; inactive means no such curve, though single readings can be large; an effect the other way counts as inactive or inconclusive. Potency means the concentration at half of the fitted maximal effect.
SMILES,BAZ2B inh,HP1b binding inh,G9a inh,JMJD2A Tudor inh,L3MBTL1 block,Sfp inh
COc1ccc(NC(=O)CSc2nc3c(c(=O)n2-c2ccc(F)cc2)SCC3)cc1,0%,23%,-16%[59 µM],-30%,-12%,11%
CCC(=C(c1ccc(OC)cc1)c1ccc(OC)cc1)c1cn(CC(O)CN(CCO)CCO)c2ccccc12 (stereo not drawn),35µM*,-6%,40µM*,45µM*,-20%,?
Cc1cccc(C(=O)NC(=S)Nc2c(C)n(C)n(-c3ccccc3)c2=O)c1,·,60%,·,-20%,·,·
O=C(COc1ccccc1)Nc1nc(-c2cccs2)cs1,-5%,48%,16%,3%,2%,6%
CN(C)c1ccc(NC(=O)c2sc(SCC(=O)Nc3nccs3)nc2N)cc1,40µM*,?,?,?,·,-10%
CCN(CC)c1ccc(NC(=O)CN(C)S(=O)(=O)c2cccc3nsnc23)c(C)c1,·,?,18µM*,?,·,·
O=C(NC1CC1)c1cccc(NC(=O)c2cnn(-c3ccccc3)n2)c1,·,19%,·,-18%,-2%,·
CCCC(c1nnnn1Cc1ccc(OC)cc1)N1CCC(C(N)=O)CC1 (stereo not drawn),?,28%,71µM*,-18%,-4%,18%
C=CC1=C(C(=O)O)N2C(=O)C(NC(=O)Cc3ccccc3)C2SC1 (stereo not drawn),?,79µM*,?,40µM*,·,?
CC(=O)c1sc(NC(=O)c2ccccc2F)nc1-c1ccccc1,-2%,25%,-26%,-8%,16%,?
CN(C/C=C/c1ccccc1)C1CCCCC1,-18%,72%,-21%,-13%,5%,12%
O=C(CSc1nc(-c2ccccc2)c(-c2ccccc2)[nH]1)N1CCN(S(=O)(=O)c2ccccc2)CC1,-35%,-1%,3.2µM*,?,·,-4%
Nc1c(C(=O)NCc2ccco2)c2nc3ccccc3nc2n1CCc1ccccc1,0%,67%,?,28%,2%,50µM*
Cc1cc(Cl)ccc1NC(=O)Cn1nnc2sc(-c3ccccc3)cc2c1=O,0%,65%,29%[59 µM],-2%,·,·
COc1ccccc1OCC(=O)Nc1nnc(-c2ccco2)s1,?,20%,?,?,-12%,-7%
OCCN(CC#CC(O)(c1ccccc1)c1ccccc1)CCO,?,21%,32µM*,-4%,1%,6%
CCN(CC)C(CNC(=O)CSc1nnnn1-c1c(C)cccc1C)c1ccco1 (stereo not drawn),10%,1%,2%,-20%,-5%,·
CCCc1nc2sc3ccccc3c(=O)c2c(=O)n1Cc1ccco1,?,15%,?,-28%[57.1 µM],?,28µM*
O=C(Nc1ccccc1)c1ccc(CSc2ncccn2)cc1,45µM*,15%,42%[0.501 µM],-5%,-3%,-3%
C=CCNc1nc(C(=O)OCC(=O)Nc2cccc(SC)c2)cs1,79µM*,1%,56µM*,?,-12%,·
C=CCn1c(SCc2nc3ccccc3c(=O)[nH]2)nc2ccccc2c1=O,4%,23%,7.9µM*,-16%,·,50µM*
COc1cc(/C=C2\C(=N)N3N=C(S(C)(=O)=O)SC3=NC2=O)ccc1OC(=O)c1cccs1,56µM*,31%,-25%,-4%,·,-20%
CC(=O)c1ccc(-n2c(CCC(=O)O)ccc2-c2ccc(Br)cc2)cc1,?,-8%,40µM*,?,·,1%
CC(=O)NC(c1cccs1)c1cc([N+](=O)[O-])c2cccnc2c1O (stereo not drawn),4µM*,10%,7.9µM*,35µM*,10µM*,1µM*
CCOc1cc(C2CC(=O)N3CN(C4CCCCC4)CSC3=C2C#N)ccc1O (stereo not drawn),-25%,?,2.2µM*,79µM*,-4%,3.5µM*
SMILES,BAZ2B inh,HP1b binding inh,G9a inh,JMJD2A Tudor inh,L3MBTL1 block,Sfp inh
O=C1C=CC(=O)N1c1ccc(Nc2ccccc2)cc1,·,?,·,50µM*,·,·
CCOC(=O)C1CCN(C(=O)Nc2ccc3nc(-c4ccco4)c(-c4ccco4)nc3c2)CC1,11µM*,40µM*,1.6µM*,79µM*,3.5µM*,14µM*
O=C(CCBr)Nc1cccc2cccnc12,·,7%,·,79µM*,·,·
Cc1ccc(C2(C)NC(=O)N(CC(=O)N3CCN(C(=O)c4cccs4)CC3)C2=O)cc1 (stereo not drawn),12%,40%,-11%[12.7 µM],-7%,-4%,·
COc1ccc(NC(=O)N2CC3(CCNCC3)C2)cc1,·,·,-2%[12.7 µM],·,·,0%
CN(C)c1ccc(-c2nn3c(-c4cc(-c5ccccc5)n[nH]4)nnc3s2)cc1,·,29%[57 µM],·,-7%[57.1 µM],·,·
CC(=O)Nc1ccc(NC(=O)C(C)Sc2nc3ccccc3c(=O)n2Cc2ccco2)cc1 (stereo not drawn),9%,25%,56µM*,-3%,-3%,·
Cc1ccc(C(=O)O)cc1S(=O)(=O)Nc1ccccc1C(=O)NC1CC1,5%,20%,-33%,-22%,-3%,·
Cc1ccc(C2NC(=O)c3c(sc4c3CCN(C)C4)N2)s1 (stereo not drawn),-30%,-31%,?,?,-5%,-2%
Cc1ccc(S(=O)(=O)c2c(C)nn(-c3ccccc3)c2OC(=O)c2ccco2)cc1,-37%,9%,?,79µM*,-1%,1%
NS(=O)(=O)c1ccc(NC(=S)N2CCN(Cc3ccc4c(c3)OCO4)CC2)cc1,-37%,-1%,-106%[59 µM],-22%,-8%,22µM*
O=C(O)c1cccc(N/N=C/c2cc(Br)cc(Br)c2O)c1,?,-17%,?,?,-16%,9%
COc1ccccc1Nc1nc(N)nc(CN2CCOCC2)n1,56µM*,52%,?,-35%,2%,-2%
O=[N+]([O-])c1cccc(-c2nc(-c3cccs3)c(-c3cccs3)[nH]2)c1,?,?,?,-24%[11.4 µM],-8%,27%
Cc1ccc(S(=O)(=O)CCC(=O)OCC(=O)N2CCN(c3ccccc3)CC2)cc1,2%,13%,10%[2.33 µM],-14%,7%,·
COc1ccc(NC(=O)N2CCC3(CC2)CCN(C(=O)c2cnccn2)CC3)cc1,·,·,3%[12.7 µM],·,·,21%
COc1ccc(/C=C2/CSC/C(=C/c3ccc(OC)c(OC)c3)C2=O)cc1OC,·,10%,·,-13%,·,·
